Experimental data taken from the supplement of paper PMC8285479.
Where a name gives a salt, the structure may show the parent alone. ± gives the standard deviation of the averaged measurements. The full ranking holds about 1,900 compounds; the median of “normalised cell viability (NPI; 0 = phenylarsine oxide control, 1 = DMSO control)” is about 1, and the lowest 2% start at about 0.039. For the sample, the lowest values were picked, then their nearest neighbours and some compounds at random.

Test system: NCI-H1944
Test: normalised cell viability (NPI; 0 = phenylarsine oxide control, 1 = DMSO control) (fraction of DMSO control); NCI-H1944 is a non-small cell lung cancer line; higher = more viable cells (less compound toxicity)
Conditions: 6 days
[1] = glucocorticoid arm: hydrocortisone 2.75 uM co-treatment, compound 1 µM
[2] = glucocorticoid arm: hydrocortisone 2.75 uM co-treatment, compound 5 µM
[3] = glucocorticoid arm: hydrocortisone 2.75 uM pre-treated 2 days and continued, compound 1 µM
[4] = glucocorticoid arm: hydrocortisone 2.75 uM pre-treated 2 days and continued, compound 5 µM
[5] = glucocorticoid arm: vehicle, compound 1 µM
[6] = glucocorticoid arm: vehicle, compound 5 µM
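Also: CTB read-out in 384-well plates, triplicate wells, NPI normalised per plate against 1 µM phenylarsine oxide (0) and 0.1% DMSO (1) controls.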

Compound | normalised cell viability [1] | normalised cell viability [2] | normalised cell viability [3] | normalised cell viability [4] | normalised cell viability [5] | normalised cell viability [6]
CC(C)C[C@H](NC(=O)[C@H](Cc1ccccc1)NC(=O)c1cnccn1)B(O)O [Bortezomib] | 0.281 ± 0.011 | 0.0356 ± 0.0084 | 0.669 ± 0.035 | 0.28 ± 0.054 | 0.00407 ± 0.00064 | 0.00157 ± 0.00063
C#C[C@]1(O)CC[C@H]2[C@@H]3CCC4=Cc5oncc5C[C@]4(C)[C@H]3CC[C@@]21C [Danazol] | 0.998 ± 0.001 | 1 ± 0.021 | 0.991 ± 0.022 | 1.01 ± 0.027 | 1.007 ± 0.0058 | 1.013 ± 0.0058
C[C@]12CC[C@H](O)CC1=CC[C@@H]1[C@@H]2CC[C@]2(C)C(c3cccnc3)=CC[C@@H]12 [Abiraterone] | 1.043 ± 0.0058 | 1.18 ± 0.023 | 1.05 | 1.11 ± 0.025 | 0.848 ± 0.021 | 1.05 ± 0.011
O=C(NCCCNc1nc(Nc2cccc(NC(=O)N3CCCC3)c2)ncc1I)c1cccs1 | 0.9797 ± 0.0095 | 0.993 ± 0.027 | 0.9587 ± 0.0025 | 1.05 ± 0.017 | 0.71 ± 0.01 | 0.3133 ± 0.0023
c1ccc2c(-c3cnn4cc(-c5ccc(N6CCNCC6)cc5)cnc34)ccnc2c1 | 1.043 ± 0.0058 | 0.832 ± 0.14 | 1.04 ± 0.01 | 1.09 ± 0.021 | 1.01 ± 0.011 | 0.0214 ± 0.0048
Nc1ncnc2c1nc(Br)n2C1OC2COP(=O)(O)O[C@@H]2C1O (stereo not given in full) [8-Bromo-cAMP sodium] | 0.9863 ± 0.004 | 0.901 ± 0.017 | 0.983 ± 0.001 | 0.96 ± 0.016 | 0.9617 ± 0.0067 | 0.9647 ± 0.0093
Cc1nn(-c2ccccc2)c(C)c1C=NN1CCN(Cc2ccccc2)CC1 | 1.01 ± 0.01 | 0.991 ± 0.05 | 1.02 ± 0.011 | 0.9927 ± 0.0078 | 0.9987 ± 0.0023 | 0.996 ± 0.013
CNC(CC(=O)O)C(=O)O [NMDA (N-Methyl-D-aspartic acid)] | 1.006 ± 0.0069 | 1.03 ± 0.037 | 1.01 ± 0.032 | 1.01 ± 0.013 | 1.003 ± 0.0058 | 0.9973 ± 0.0025
FC(F)(F)c1cc(COC2CCCNC2c2ccccc2)cc(C(F)(F)F)c1 [L-733,060 hydrochloride] | 0.9863 ± 0.0067 | 0.843 ± 0.034 | 1 ± 0.014 | 0.993 ± 0.076 | 0.9957 ± 0.0067 | 0.928 ± 0.076
N/C(=N\C(=O)c1nc(Cl)c(N)nc1N)NCc1ccc(Cl)c(Cl)c1 [3',4'-Dichlorobenzamil hydrochloride] | 0.99 ± 0.0089 | 0.0646 ± 0.03 | 0.998 ± 0.013 | 0.862 ± 0.014 | 0.98667 ± 0.00058 | 0.0118 ± 0.0064
N/C(=N\C(=O)c1nc(Cl)c(N)nc1N)NCc1ccccc1 [Benzamil hydrochloride] | 1.023 ± 0.0058 | 1.04 ± 0.01 | 1.03 ± 0.011 | 1.05 ± 0.028 | 0.9897 ± 0.0045 | 1.02 ± 0.016
N=C(N)NC(=O)c1nc(Cl)c(N)nc1N [Amiloride hydrochloride] | 0.9737 ± 0.006 | 0.966 ± 0.023 | 0.991 ± 0.0052 | 0.992 ± 0.025 | 0.9947 ± 0.0084 | 1.003 ± 0.0064
CCCCCCCCCCCCCCCCCC(=O)NCC(COP(=O)([O-])OCC[N+](C)(C)C)OCC (racemic) [rac-2-Ethoxy-3-octadecanamido-1-propylphosphocholine] | 1.017 ± 0.0058 | 1.04 ± 0.011 | 1.01 ± 0.011 | 1.04 ± 0.021 | 0.9997 ± 0.0091 | 1.002 ± 0.0067
CCCCOc1cc(CC2CNC(=O)N2)ccc1OC (stereo not given) | 1.01 ± 0.01 | 1.01 ± 0.021 | 1.01 ± 0.011 | 1.01 ± 0.021 | 1.013 ± 0.0058 | 1.013 ± 0.0058
COC(=O)C[C@](O)(CCCC(C)(C)O)C(=O)O[C@@H]1C(OC)=C[C@]23CCCN2CCc2cc4c(cc2[C@H]13)OCO4 [Omacetaxine mepesuccinate] | 0.00277 ± 0.001 | 1.08 ± 0.026 | 0.0391 ± 0.002 | 1.03 ± 0.021 | 0.00151 ± 0.00092 | 1.017 ± 0.0058
O=c1[nH]c2cc(Cl)c(Cl)cc2[nH]c1=O [6,7-Dichloroquinoxaline-2,3-dione] | 1.01 ± 0.011 | 1.04 ± 0.011 | 1.003 ± 0.0061 | 1.04 ± 0.021 | 0.989 ± 0.007 | 1.002 ± 0.0068
NC(=O)c1cc[n+](CC2=C(C(=O)O)N3C(=O)[C@@H](NC(=O)C(c4ccccc4)S(=O)(=O)[O-])[C@H]3SC2)cc1 (stereo not given in full) [Cefsulodin sodium salt hydrate] | 1.01 | 1.013 ± 0.0058 | 1.02 | 1.01 ± 0.014 | 0.997 ± 0.013 | 0.9997 ± 0.0096
CCc1cnn2c(NCc3ccc[n+]([O-])c3)cc(N3CCCC[C@H]3CCO)nc12 | 0.0547 ± 0.0038 | 0.0409 ± 0.0039 | 0.144 ± 0.004 | 0.153 ± 0.0068 | 0.0139 ± 0.0022 | 0.00878 ± 0.0013
Oc1cc2c(cc1O)C(c1ccccc1)CNCC2 (racemic) | 0.987 ± 0.014 | 0.982 ± 0.013 | 0.982 ± 0.023 | 0.972 ± 0.011 | 0.992 ± 0.0044 | 0.9913 ± 0.0021
OC(CN1CCC(Cc2ccc(F)cc2)CC1)c1ccc(Cl)cc1 (stereo not given) [Eliprodil] | 0.9487 ± 0.0064 | 0.9277 ± 0.0051 | 0.9827 ± 0.0091 | 0.971 ± 0.0076 | 0.9973 ± 0.0046 | 0.9967 ± 0.0058
Cc1ccc(NC(=O)c2ccc(CN3CCN(C)CC3)cc2)cc1Nc1nccc(-c2cccnc2)n1 [Imatinib Mesylate] | 1.05 ± 0.015 | 1.14 ± 0.021 | 1.05 ± 0.015 | 1.1 ± 0.032 | 1.01 ± 0.01 | 1.03 ± 0.011
Nc1ccccc1NC(=O)c1ccc(CNC(=O)OCc2cccnc2)cc1 [Entinostat (MS-275)] | 1.05 ± 0.015 | 0.184 ± 0.004 | 1.023 ± 0.0058 | 0.302 ± 0.018 | 0.866 ± 0.026 | 0.02 ± 0.0035
CC(=O)Nc1ccc(C(=O)Nc2ccccc2N)cc1 | 1.02 ± 0.011 | 1.063 ± 0.0058 | 1.033 ± 0.0058 | 1.06 ± 0.011 | 0.9833 ± 0.0057 | 0.906 ± 0.052
Cc1ccc(NC(=O)c2ccc(CN3CCN(C)CC3)cc2)cc1Nc1nccc(-c2cccnc2)n1 [Imatinib (Gleevec)] | 1.05 ± 0.017 | 1.14 ± 0.015 | 1.037 ± 0.0058 | 1.1 ± 0.01 | 1.01 ± 0.015 | 1.033 ± 0.0058
COc1ccc(C(=O)NCc2cccnc2)cc1C(=O)NCc1cccnc1 [Picotamide] | 0.989 ± 0.017 | 0.992 ± 0.004 | 0.867 ± 0.26 | 1 ± 0.016 | 1.007 ± 0.0058 | 1.003 ± 0.0064
Cc1ccc(NC(=O)c2ccc(CN3CCN(C)CC3)cc2)cc1Nc1nccc(-c2cccnc2)n1 | 1.043 ± 0.0058 | 1.1 ± 0.032 | 1.04 ± 0.011 | 1.05 ± 0.01 | 0.9957 ± 0.004 | 1 ± 0.014
Nc1ccccc1NC(=O)c1ccc(CNC(=O)OCc2cccnc2)cc1 [Entinostat] | 0.925 ± 0.019 | 0.0313 ± 0.0074 | 0.962 ± 0.013 | 0.0766 ± 0.011 | 0.348 ± 0.03 | 0.00136 ± 0.00059
CC(=O)Nc1ccc(C(=O)Nc2ccccc2N)cc1 [CI994 (Tacedinaline)] | 0.9813 ± 0.0093 | 1.03 ± 0.029 | 0.999 ± 0.012 | 1.02 ± 0.02 | 0.9707 ± 0.0072 | 0.9157 ± 0.008
Nc1ccccc1NC(=O)c1ccc(CNc2nccc(-c3cccnc3)n2)cc1 [Mocetinostat (MGCD0103)] | 1.033 ± 0.0058 | 0.00494 ± 0.0024 | 1.02 ± 0.02 | 0.0153 ± 0.0051 | 0.585 ± 0.02 | 0.00194 ± 0.00024
Cc1cc(NC(=O)c2cccc(NC(=O)/C=C/CN(C)C)c2)ccc1Nc1nccc(-c2cccnc2)n1 | 0.989 ± 0.016 | 0.943 ± 0.017 | 1.007 ± 0.0058 | 0.917 ± 0.026 | 0.959 ± 0.011 | 0.702 ± 0.033
